Test [1] concerns Zika virus NS2B-NS3 protease (unlinked complex). Kind of test: Primary screen GU Rhodamine qHTS for Zika virus inhibitors: Unlinked NS2B-NS3 protease assay (AID 1347159). Further: nearly all actives have a fitted effect of over 60% in size. The conditions noted are these: Recombinant ZIKV NS2B-NS3 protease, Rhodamine110 substrate fluorescence; series mostly up to 107 µM. The gist of the method:
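Enzyme 25 nM in Tris-HCl pH 8.0 + 0.01% Tween 20; compounds up to 114 microM, 15 min RT dark; + Rhod110 substrate 1.5 microM; read t0 and 15 min; delta fluorescence → % inhibition → 4-parameter Hill fit.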

For test [2], the system named is Zika virus NS2B-NS3 protease (linked construct). Kind of test: Primary screen NINDS Rhodamine qHTS for Zika virus inhibitors (AID 1347160). Further: nearly all actives have a fitted effect of over 55% in size. Conditions: purified NS2B-NS3 protease, Rhodamine110 substrate fluorescence; series mostly up to 57.1 µM. An outline of the steps:
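Enzyme (25 nM, linked NS2B-NS3) was preincubated 15 min with compound in 10 mM Tris-HCl pH 8.0, 0.01% Tween 20. Rhodamine110 substrate (1.5 microM) was then added and fluorescence read at start and after 15 min.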
On the technique in general: qHTS replaces the single test concentration by a dilution series.

Records with an inconclusive call do not appear. The source made the active and inactive calls. The call rests on the fitted dose curve; in most records, active means well fitted inhibition curve with a large enough effect; inconclusive means small, poorly fitted or top-dose-only effect; inactive means no such curve, though single readings can be large or run the other way. Where a SMILES comes first, the peptide text is derived from it. The star is where a group is joined. AFC = O=c1cc(C(F)(F)F)c2ccc(N*)cc2o1
On the % scale 0 is the no-effect control and ±100 the full control effect.

In the case of `Fc1ccc2nc(CCC#Cc3ccccn3)cn2c1`, the Potency entry in test [1] and in test [2] was “inactive” throughout.

For `CC1=CC(=O)C2C(C)(C)CCC[C@]2(C)[C@H]1CO` (stereo partly specified), the Potency entry in test [1] and in test [2] was “inactive” throughout.

In the case of `C[C@@H]1COCCN1c1cc(C2(S(C)(=O)=O)CC2)nc(-c2cccc3[nH]ccc23)n1`, the Potency result in test [1] and in test [2] was “inactive” in each case.

Regarding `CC(C)C(CO)Nc1nc(Nc2ccc(C(=O)O)c(Cl)c2)c2ncn(C(C)C)c2n1` (stereo unspecified), the Potency result in test [1] and in test [2] was “inactive” each time.

Consider `CC(=O)OC1C(O)C2C(C)C3=CC(=O)OC3(O)CC2C2(C)CCCC(C)(CO)C12` (stereo unspecified), for which the Potency entry in test [1] and in test [2] was “inactive” each time.

With `C=C1C(O)CC2C(C(=O)O)=COC(O[C@@H]3O[C@H](COC(=O)/C=C/c4ccc(O)cc4)[C@@H](O)[C@H](O)[C@H]3O)C12` (stereo partly specified), the Potency entry in test [1] and in test [2] was “inactive” each time.

Turning to `CC(=O)N[C@@H](Cc1c[nH]c2ccccc12)C(=O)N[C@@H](CCC(=O)O)C(=O)N[C@@H](Cc1cnc[nH]1)C(=O)N[C@@H](CC(=O)O)C(=O)Nc1ccc2c(C(F)(F)F)cc(=O)oc2c1` (Ac-WEHD-{AFC}), the Potency entry in test [1] and in test [2] was “inactive” throughout.

In the case of `CNS(=O)(=O)c1ccccc1Nc1nc(Nc2ccc(N3CCN(C)CC3)cc2OC)ncc1Cl`, the Potency entry in test [1] and in test [2] was “inactive” in each case.

In the case of `COc1cc(N)c(Cl)cc1C(=O)NC[C@@H]1CCN2CCC[C@@H]12`, the Potency entry in test [1] and in test [2] was “inactive” throughout.

For the molecule `COc1ccc2cc(C(C)C(=O)Oc3ccc(C(N)=S)cc3)ccc2c1` (stereo unspecified), the Potency entry in test [1] and in test [2] was “inactive” throughout.

Turning to `CC(C)(O)CC(CO)NC(=O)CC(O)CC(=O)Cc1ccccc1` (stereo unspecified), the Potency result in test [1] and in test [2] was “inactive” in each case.

In the case of `O=C(O)CC(=O)OC[C@H]1O[C@@H](Oc2ccc3c(c2)OC[C@H]2c4cc5c(cc4O[C@@H]32)OCO5)[C@H](O)[C@@H](O)[C@@H]1O`, the Potency entry in test [1] and in test [2] was “inactive” throughout.

As for `C/C=C(\C)C(=O)O[C@@H]1CC2[C@@H](CC=C3C[C@@H](O[C@H]4C[C@H](OC)[C@H](O[C@H]5C[C@H](OC)[C@H](O[C@@H]6O[C@H](C)[C@@H](O[C@H]7C[C@H](OC)[C@H](O[C@@H]8O[C@H](CO)[C@@H](O)[C@H](O)[C@H]8O)[C@@H](C)O7)[C@H](OC)[C@H]6O)[C@@H](C)O5)[C@@H](C)O4)CC[C@@]32C)[C@@]2(O)CC[C@H](C(C)=O)[C@@]12C` (stereo partly specified), the activity change, negative = inhibition in test [1] is 8.5% [at 19.1 µM] (inactive); in test [2] it was 18.6% [at 10.7 µM] (inactive).

With `O=C(Nc1ccccc1-c1cn2c(CN3CCNCC3)csc2n1)c1ccc2ccccc2n1`, the Potency entry in test [1] and in test [2] was “inactive” each time.

For `Cc1cc(Cl)ccc1COc1ccnn1-c1cc(C(=O)O)ccn1`, the Potency result in test [1] and in test [2] was “inactive” in each case.

As to `CC1=CC2/C=C(\C)CC[C@@H](O)[C@@H](O)[C@@H]3O[C@@H]3C(=O)[C@]23C(=O)N[C@@H](CC(C)C)[C@@H]3[C@@H]1C` (stereo partly specified), the Potency entry in test [1] and in test [2] was “inactive” each time.

Take `CCC1C(=O)N(C)c2cnc(Nc3ccc(C(=O)NC4CCC(N5CCN(CC6CC6)CC5)CC4)cc3OC)nc2N1C(C)C` (stereo unspecified): the Potency result in test [1] and in test [2] was “inactive” in each case.

On to `CN(C)C(=O)NC1CCC(CCN2CCN(c3cccc(Cl)c3Cl)CC2)CC1` (stereo unspecified), for which the activity change, negative = inhibition in test [1] was 13.9% [at 19.1 µM] (inactive). Besides, the outcome in test [2] was “inactive [at 10.7 µM]”.

Regarding `COc1ccc(C(O)C(C)OC2OC(CO)C(O)C(O)C2O)cc1` (stereo unspecified), the Potency entry in test [1] and in test [2] was “inactive” throughout.

For `Cc1cc(C(=O)N2Cc3cnn(C)c3Nc3ccccc32)ccc1CNC(=O)N1CCC[C@H]1C(=S)N1CCCN(C)CC1`, the Potency entry in test [1] and in test [2] was “inactive” each time.

For `Cc1c2cc(c(C(=O)O)c1C)OC1OC(C(O)C(O)C1O)C(O)C(O)C1OC(O2)C(O)C(O)C1O` (stereo unspecified), the Potency result in test [1] and in test [2] was “inactive” each time.

In the case of `O=C(O)/C=C/c1cc2c(cc1O[C@@H]1O[C@H](CO)[C@@H](O)[C@H](O)[C@H]1O)OCO2`, the Potency result in test [1] and in test [2] was “inactive” each time.

For the molecule `COc1ccc(-c2ccc3c(N4CCOCC4)nc(N4CC(C)OC(C)C4)nc3n2)cc1CO` (stereo unspecified), the Potency entry in test [1] and in test [2] was “inactive” in each case.

In the case of `C=C1C(OC2OCC(O)C(O)C2O)CC2C(C)(C)C(O)CCC2(C)C1CC/C(C)=C\CO` (stereo unspecified), the Potency result in test [1] and in test [2] was “inactive” each time.

As to `CCC1=CC2CN(C1)Cc1c([nH]c3ccccc13)[C@@](C(=O)OC)(c1cc3c(cc1OC)N(C)[C@H]1[C@@](O)(C(=O)OC)[C@H](OC(C)=O)[C@]4(CC)C=CCN5CC[C@]31[C@@H]54)C2` (stereo partly specified), the Potency entry in test [1] and in test [2] was “inactive” each time.

In the case of `COC(=O)C1=CO[C@@H](O[C@@H]2O[C@H](CO)[C@@H](O)[C@H](O)[C@H]2O)C2C1C(=O)C[C@H]2C` (stereo partly specified), the Potency entry in test [1] and in test [2] was “inactive” in each case.

Turning to `N#Cc1ccc(C(=O)N2CCC3(CC2)N=C(N)c2c(F)ccc(F)c2N3)cn1`, the Potency entry in test [1] and in test [2] was “inactive” each time.

Turning to `CC(=O)/C=C/[C@H]1[C@](C)(O)[C@@H](O)[C@H](OC(C)=O)C2C(C)(C)CCC[C@@]21C` (stereo partly specified), the Potency result in test [1] and in test [2] was “inactive” in each case.

Source of the values: PubChem BioAssay (NCATS).
